High-throughput results as filed in PubChem.
SMN2 splice enh: SMN2 splice variant enhancement. HEK293 SMN2-luciferase splicing reporter, luminescence, 30-36 h. Potency, µM (titrated, usually from 46.1 µM), inactives show top-dose activity change, positive = activation, actives largely listed as activators. 2.8% of 210,000 active; also: % of control where 0% means no effect; nearly all actives have a fitted effect of over 55% in size
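HEK293 cells carry an SMN2 minigene-luciferase reporter in which exon 7 inclusion puts luciferase in frame. Cells were seeded at 2000 cells/well, attached for 10-12 hours, then exposed to compounds for 30-36 hours at 37C before ONE-Glo luminescence.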
NPC1 promoter act: activates the NPC1 promoter; Huh7 NPC1 promoter luciferase reporter, 24 h; Potency, µM (doses to about 9.22 µM), without a hit: at the highest dose activation, actives largely listed as activators; 2.4% of 320,000 active; AID 485313; also: % of control where 0% means no effect; nearly all actives have a fitted effect of over 60% in size
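Luminescence read-out of NPC1 promoter-driven luciferase in stably transfected Huh7 cells; compounds delivered in DMSO and left 24 h at 37C, 5% CO2, qHTS titration format.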
Rab9 promoter act: Rab9 promoter activation; Huh7 Rab9 promoter-luciferase reporter, luminescence, 24 h; Potency, µM (highest dose often 9.22 µM), for the others: at the highest dose activation, negative = inhibition, actives largely listed as activators; 2.8% of 320,000 active; also: % of control where 0% means no effect; nearly all actives have a fitted effect of over 60% in size
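Huh7 cells stably carrying Rab9 promoter–luciferase reporter, plated 1500 cells/well, compound added after 2 h and incubated 24 h at 37 °C; luciferase luminescence then read after 10 min with detection reagent.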
ELG1 genotoxic: genotoxicity induction in ELG1-luciferase HEK293T cells; Potency, µM (titrated, usually from 46 µM), inactives show at the top dose activity change, positive = activation, hits mostly activators; AID 504466; 1.3% of 330,000 active; HEK293T ELG1-luciferase reporter, luminescence, 16 h; also: % of control where 0% means no effect; nearly all actives have a fitted effect of over 60% in size
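Reporter readout depends on ELG1 protein level, which increases with genetic stress. After 16 hr compound exposure at 37 °C, luciferase activity was quantified using ONE-Glo.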
Luc counter: blocks Kinase-Glo luciferase, a counter-screen artifact; Q27757; Kinase-Glo luciferase, ATP luminescence, 8 min; Potency, µM (doses to about 38.3 µM), inactives show at the highest dose activity change, negative = inhibition, usual class: inhibitors; 0.28% of 200,000 active; AID 1379; also: % is scaled to controls: 0 for no effect and ±100 for the full control effect; nearly all actives have a fitted effect of over 60% in size
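Kinase-Glo luciferase light output from ATP and luciferin was measured with 10 uM ATP, within the enzyme's linear range. Buffer: 50 mM imidazole pH 7.2, 50 mM KCl, 7 mM MgCl2, 0.01% Tween 20, 0.05% BSA; luminescence read after 8 min at ambient temperature.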
FLuc counter: firefly luciferase modulation, counter-screen for miR-21 project. P08659. purified FLuc, Km substrates, luminescence inhibition. Potency, µM (doses to about 57.5 µM), without a hit: at the highest dose activity change, negative = inhibition, most hits filed as inhibitors. 6.9% of 360,000 active. AID 588342;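 also: plate controls were vehicle for no effect and reference inhibitor for full effect; nearly all actives have a fitted effect of over 55% in size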
Target sequence (P08659 whole entry, looked up): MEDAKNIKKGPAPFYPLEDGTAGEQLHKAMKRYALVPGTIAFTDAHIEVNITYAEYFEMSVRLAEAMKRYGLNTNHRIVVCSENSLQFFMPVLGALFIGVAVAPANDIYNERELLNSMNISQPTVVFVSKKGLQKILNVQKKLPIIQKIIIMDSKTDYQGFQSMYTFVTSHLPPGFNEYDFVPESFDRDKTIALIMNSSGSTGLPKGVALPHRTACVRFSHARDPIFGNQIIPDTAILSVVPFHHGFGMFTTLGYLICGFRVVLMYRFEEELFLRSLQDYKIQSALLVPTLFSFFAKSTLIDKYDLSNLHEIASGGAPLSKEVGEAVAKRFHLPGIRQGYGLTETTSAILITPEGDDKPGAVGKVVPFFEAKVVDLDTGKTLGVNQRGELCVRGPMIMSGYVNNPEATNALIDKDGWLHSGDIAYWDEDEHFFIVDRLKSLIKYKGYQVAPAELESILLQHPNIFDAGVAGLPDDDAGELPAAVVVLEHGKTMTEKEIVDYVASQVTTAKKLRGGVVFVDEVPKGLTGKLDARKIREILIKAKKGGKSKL
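Biochemical qHTS of compounds, final roughly 60 µM downward over six points, against 10 nM purified firefly luciferase using Km concentrations of substrates (10 uM D-luciferin, 10 uM ATP) in Tris acetate pH 7.5 buffer; luminescence output.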
* hit, by the source's call; ? = inconclusive; · = not tested or not shown; [ ] = another dose, or the depositor's remark. This is a sample that favours compounds with a hit; in the whole collection about 7.3% have one here. Calls follow the shape of the dose curve; as a rule, active = well fitted curve in the direction sought with a large enough effect; inconclusive = small, poorly fitted or top-dose-only effect, or another doubt; inactive = no such curve, though single readings can be large; an effect the other way counts as inactive or inconclusive. Potency is read from the fitted curve at half-maximal effect.

SMILES | SMN2 splice enh | NPC1 promoter act | Rab9 promoter act | ELG1 genotoxic | Luc counter | FLuc counter
C=CCc1c(C)nc2ccc(C(=O)OCC)cc2c1Cl | · | 0.0% | 12.1% | 2.2% | -4.5% | 21.3µM*
COc1ccc(C=C(c2nc3ccccc3s2)c2nc3ccccc3s2)cc1O | -49.7% | -0.1% | 5.7% | ? | -2.8% | 10.7µM*
COc1ccc2oc(C(=O)N3CCCc4ccccc43)c(C)c2c1 | · | ? | ? | 16.0% | · | 19µM*
COc1ccc(/C=C/C(=O)OCC(=O)NC2CCCC(C)C2C)cc1 (stereo unspecified) | · | · | · | -1.5% | · | ·
COc1cccc(C(=O)N=c2sc3c(C)ccc(OC)c3n2C)c1 | 2.82µM* | 0.708µM* | 0.708µM* | 0.651µM* | ? | 0.675µM*
O=C(COC(=O)c1ccc(O)cc1)Nc1cc(C(F)(F)F)ccc1Cl | 12.0% | -3.8% | -1.6% | -4.3% | -3.9% | 1.3%
Cc1ccc(N2Cc3ccccc3C2=O)cc1 | · | 0.447µM* | 0.501µM* | 1.64µM* | · | 1.9µM*
Fc1cc(F)cc(NC(=S)N2CCC(c3ccccc3)C2)c1 (stereo unspecified) | 12.6µM* | ? | 3.55µM* | ? | -2.4% | ?
COc1ccc(C(=O)N=c2sc3ccccc3n2C)cc1OC | 17.8µM* | 2.51µM* | 2.24µM* | ? | -2.7% | 10.7µM*
COc1ccc2cc(-c3ccon3)ccc2c1 | · | ? | ? | ? | · | 3.01µM*
CCC1CCCCN1C(=O)c1ccc2nc(Cc3ccc(OC)cc3)oc2c1 (stereo unspecified) | · | ? | 3.55µM* | ? | · | 19µM*
CCOc1ccccc1Oc1c(C)oc2c(CN3CCN(CCO)CC3)c(O)ccc2c1=O | -3.4% | -2.1% | 2.4% | -1.2% | -7.1% | 5.1%
Cc1nn(CC(=O)NNC(=O)c2ccc(Br)cc2)c(C)c1[N+](=O)[O-] | · | -2.5% | -0.1% | 1.2% | · | ·
O=C(c1cc(-c2ccc(Br)cc2)on1)N1CCOCC1 | · | 0.316µM* | 0.316µM* | 3.66µM* | · | 1.9µM*
Fc1ccc(-c2ncc3ccccn23)cc1 | · | -0.1% | -0.2% | 7.2% | -5.1% | -14.7%
CC(=O)Nc1cccc(/C(C)=N/Nc2nc3ccccc3s2)c1 | 11.2µM* | 1.7% | ? | ? | -0.7% | 10.7µM*
CCOC(=O)c1sc(-c2ccccc2)cc1NC(=O)Nc1ccccc1 | -9.7% | -7.4% | -2.4% | -1.9% | -0.1% | ?
CC(=O)c1ccc(NC(=O)C2CC(=O)N(Cc3ccccc3)C2)cc1 (stereo unspecified) | ? | ? | ? | 18.4µM* | -4.5% | 9.53µM*
Cc1nn(-c2ccccc2)c(N)c1C(O)(C(F)(F)F)C(F)(F)F | 18.0% | -4.8% | -12.4% | -0.7% | 4.9% | -3.6%
c1ccc2c(c1)CCN(C1=Nc3cccc4cccc1c34)C2 | 15.8µM* | 21.5% | 2.82µM* | 5.9% | -9.8% | 6.75µM*
CCOC(=O)C1CCCN(C(=O)Cn2nc(C)n3nc(-c4ccccc4)cc3c2=O)C1 (stereo unspecified) | · | -3.1% | -8.1% | -4.0% | · | -0.6%
CC(C)COC(=O)c1ccc(NC(=O)C2C3CCC(C3)C2C(=O)O)cc1 (stereo unspecified) | 21.3% | 3.98µM* | 1.12µM* | ? | -3.0% | 16.9µM*
COc1ccccc1Cc1nc(-c2ccncc2)no1 | · | -3.1% | 1.4% | 0.3% | -3.9% | -11.9%
O=C(Nc1ccccc1NC(=O)c1ccco1)c1ccccc1 | · | -2.0% | -3.7% | -2.3% | · | 0.3%
O=C(N/N=C/c1ccc(-c2ccc(S(=O)(=O)Nc3ncccn3)cc2)o1)c1cc2ccccc2cc1O | ? | 0.0% | 1.4% | -11.1% | -4.9% | 21.3µM*
SMILES | SMN2 splice enh | NPC1 promoter act | Rab9 promoter act | ELG1 genotoxic | Luc counter | FLuc counter
Cc1nc2c(C(=O)N3CCN(C)CC3)cnn2c(C)c1Cc1ccc(Cl)cc1 | -6.7% | 0.8% | -1.3% | -0.6% | 0.5% | 3.0%
Cc1ccc(-c2noc(C3CCCN(C(=O)c4c(F)cccc4F)C3)n2)cc1 (stereo unspecified) | -35.1% | -4.5% | 2.0% | -10.8% | -1.3% | -15.9%
CC(C)CC(=O)Nc1ccc2c(c1)OCO2 | 16.2% | 2.0% | 0.5% | 4.3% | -6.2% | -18.6%
N#Cc1cncc(-c2ccc3c(c2)OCCOCCOCCOCCOCCO3)n1 | -14.9% | -3.5% | -0.2% | -2.4% | -3.7% | -8.8%
COc1ccc(-c2coc3c(CN4CCOCC4)c(O)ccc3c2=O)cc1 | · | 2.5% | -0.8% | 5.1% | · | -1.7%
Cc1cc(N/N=C/c2ccco2)c2ccccc2n1 | 1.7% | 3.8% | -2.7% | 0.3% | -1.2% | -15.8%
CCN(CC(=O)Nc1c(F)cccc1F)C(=O)c1ccc(COc2ccccc2)cc1 | · | 1.6% | 6.5% | -4.8% | · | 1.5%
COc1ccc(CCN2C(=O)CC(Cc3ccc(C)cc3)C2=O)cc1OC (stereo unspecified) | · | -3.1% | -5.5% | -1.5% | -4.1% | 0.3%
O=C(COc1ccc([N+](=O)[O-])cc1)Nc1cccnc1 | · | -0.7% | 2.0% | -2.2% | -1.4% | -10.7%
Cc1ccc(/C=N/N2CCN(c3ccccn3)CC2)cc1 | 17.7% | 29.5% | ? | ? | 3.1% | 9.53µM*
CCOc1ccc2nc(N3CCC(C(=O)Nc4c(C)cccc4C)CC3)sc2c1 | -4.1% | · | · | · | · | -12.6%
COc1cccc(C(=O)Nc2ccccc2-c2nnc(-c3cccc(OC)c3)o2)c1 | 2.9% | · | · | · | · | 2.69µM*
Nc1ccn(Cc2ccccc2)n1 | -5.1% | -4.6% | -1.2% | -8.6% | -0.4% | ?
